SW480 rerep: inducers of DNA re-replication in SW480 colon cancer cells. SW480 DNA re-replication, Hoechst DNA content imaging, 48 h. Potency, µM (top dose mostly 46.1 µM), most hits filed as activators. 1.8% of 340,000 active; further: nearly all actives have a fitted effect of over 55% in size
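DNA re-replication was detected as more nuclei of elevated Hoechst intensity after 48 hr exposure to compound (23 nL pinned per well of 250 cells).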
MCF10A rereplic: DNA re-replication induction in MCF 10a cells | Potency, µM (highest dose often 46.1 µM), hits mostly activators | MCF 10A DNA re-replication, Hoechst nuclear intensity, 48 h | 2.9% of 350,000 active; further: nearly all actives have a fitted effect of over 50% in size
KB-V1 cytotox: KB-V1 MDR subline cytotoxicity. AID 1347076. 3.4% of 400,000 active. KB-V1 MDR cells viability, CellTiter-Glo, 72 h. Potency, µM (top dose mostly 46.1 µM), hits mostly cytotoxic; further: nearly all actives have a fitted effect of over 60% in size
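qHTS viability screen in drug-selected KB-V1 MDR cells: 72 h compound treatment at 37 degrees C, ATP luminescence end point.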
IL-1B inflam inh: inflammasome signaling inhibition, IL-1 beta readout; 4.7% of 360,000 active; THP-1 LPS/ATP IL-1B secretion, AlphaLISA, 16 h; stronger effect = lower value; activity change, % at 57.5 µM; in the data active means activity change below about -50%; inconclusive means mostly about -30% to -49%
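Secreted IL-1B measured by AlphaLISA bead assay after 16 h compound exposure of THP-1 cells; compounds (final up to 57.5 uM) added 1 h before LPS (250 ng/mL) and ATP (1.25 mM) stimulation; lower signal means less secretion.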
KB-3-1 cytotox: kills parental KB-3-1 adenocarcinoma cells. Potency, µM (series often up to 46.1 µM), actives largely listed as cytotoxic. AID 1347075. 1.4% of 400,000 active. KB-3-1 viability, CellTiter-Glo ATP luminescence, 72 h; further: nearly all actives have a fitted effect of over 60% in size
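Screening of KB-3-1 cells (DMEM, 10% FBS, phenol-red free) ran from lowest to highest compound concentration; after 72 h at 37 °C viability was read luminescently and curves fitted.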
Hits are given with their value; i = inactive; ? = inconclusive; nt = no result given. Hits are enriched below; roughly 9.9% of the tested compounds scored in any of these assays. Unless noted, the call rests on the fitted dose curve; in most records, active means well fitted curve in the direction sought with a large enough effect; inconclusive means small, poorly fitted or top-dose-only effect, or another doubt; inactive means no such curve, though single readings can be large; an effect the other way counts as inactive or inconclusive.

SMILES	SW480 rerep	MCF10A rereplic	KB-V1 cytotox	IL-1B inflam inh	KB-3-1 cytotox
Cc1cc(N2CCCCC2)nc(NCc2ccccc2)n1	?	?	?	-99	16µM
Cc1ccc(CN(CC2CCCO2)C(=O)CN2C(=O)C(C(C)C)Oc3ccccc32)o1 (stereo not drawn)	?	i	i	i	i
O=C1CC(NS(=O)(=O)c2ccc([N+](=O)[O-])cc2)CN1c1cccc(F)c1 (stereo not drawn)	i	i	i	i	i
OCCCCNCc1cc(Br)ccc1OCc1ccccc1	i	i	i	?	i
COc1ccc(N(CC(=O)Nc2ccc(C)c(C)c2)S(=O)(=O)c2c(C)n[nH]c2C)cc1	i	i	?	-124	i
c1ccc2c(c1)-c1cccc3cncc-2c13	i	i	i	-83.7	i
CCN1CCN(C(=O)C(N)Cc2ccccc2)CC1 (stereo not drawn)	i	i	i	i	i
O=C(Nc1ccccc1N1CCN(C(=O)c2ccccc2)CC1)c1cccc(Cl)c1	i	?	i	i	i
O=C(/C=C/c1ccc2c(c1)OCCCO2)c1ccccc1O	i	?	?	i	i
COc1ccc(NC(=O)Cn2ncn3nc(-c4ccc(OC)cc4)cc3c2=O)cc1	i	i	i	i	i
CC1CN(S(=O)(=O)c2cc(C(=O)NCc3ccncc3)ccc2Cl)CC(C)O1 (stereo not drawn)	i	i	i	i	i
CCCCCCC[C@@H](C/C=C/CCC(=O)O)OC	i	i	i	i	i
CCN(CC)c1cc(C)c2cc(NC(=O)c3ccccc3F)ccc2n1	i	i	i	-56.7	?
CCN(CC)c1ccc(C(=O)NNC(=O)CNC(=O)c2ccco2)cc1	i	i	i	i	i
O=C(O)CCCN1C(=O)/C(=C\C(Cl)=C\c2ccccc2)SC1=S	3.26µM	?	?	-95.4	?
CCOC(=O)/C=c1/s/c(=C/c2ccc3cc(OC)ccc3c2)c(=O)n1CC(=O)NCc1ccc2c(c1)OCO2	?	1.5µM	i	i	?
Cc1ccc(C(=O)c2cc([N+](=O)[O-])ccc2N2CCCCC2)c(C)c1	1.3µM	?	1.6µM	i	0.82µM
Nc1cccc2c1C(=O)N(C(=O)/C=C/c1ccc(F)cc1)C2=O	?	?	?	-78	i
COc1ccccc1NC(=O)CSc1nc2c(sc3ccccc32)c(=O)n1CCN(C)C	i	i	i	-80.1	i
COc1ccc(-n2c(C(C)(C)C)csc2=Nc2c(C)n(C)n(-c3ccccc3)c2=O)cc1	i	i	i	i	i
O=C(N/N=C/C(Cl)=C\c1ccccc1)c1ccco1	i	i	i	i	i
COc1ccc(OC)c(C(C[N+](=O)[O-])c2c(C)cc3ccccn23)c1 (stereo not drawn)	?	?	?	i	?
COC(=O)[C@@]1(Cc2ccc(F)cc2)[C@H]2c3cc(C(=O)N4CCCC4)n(CCc4ccc(OC)c(Br)c4)c3C[C@H]2CN1C(=O)c1ccccc1	nt	nt	?	-67	26µM
COc1cccc(NC(=O)C2(C)CCN2Cc2cccc(OC)c2F)c1 (stereo not drawn)	nt	nt	i	i	i
Cc1cc2nc(CCN(Cc3cccnc3)C(=S)Nc3ccc(F)cc3)[nH]c2cc1C	?	i	i	?	i
SMILES	SW480 rerep	MCF10A rereplic	KB-V1 cytotox	IL-1B inflam inh	KB-3-1 cytotox
COc1cccc(CNc2ccc(S(N)(=O)=O)cc2)c1OCc1ccccc1F	i	i	21µM	i	?
COC(=O)c1oc2ccccc2c1NC(=O)c1ccccc1O	10µM	i	?	i	i
Cc1ccc(S(=O)(=O)N2CCCCC2)cc1NC(=O)Cn1ncc(Cl)c(Cl)c1=O	?	?	i	-102	?
Cc1ccc(C)c(S(=O)(=O)N2CCN(C(=O)CCC(=O)c3cc(C)sc3C)CC2)c1	i	i	?	-54.5	i
O=C1Nc2ccc(Cl)cc2/C1=C/C1CC=CCC1 (stereo not drawn)	?	?	?	-90	i
Cc1ccc2nc(-c3cccc(Cl)c3)c(Cc3ccccc3)n2c1	nt	nt	20.6µM	i	i
CSc1ccc(CN(C)C(=O)CNC(=O)CNS(=O)(=O)c2ccc(C)c(C)c2)cc1	i	i	i	i	i
Cc1nn(C)c(C(=O)Nc2ccn(Cc3ccccc3F)n2)c1[N+](=O)[O-]	i	i	25.9µM	i	i
O=C(CSc1nc2ccccc2c(=O)n1CCC(=O)N1CCCCC1)NCc1ccccc1	i	i	2.1µM	i	i
COc1cccc2sc(NN)nc12	i	i	i	i	i
